# From article PMC7862700, “An all-to-all approach to the identification of sequence-specific readers for epigenetic DNA modifications on cytosine”
# Legend:
# Test in all cases: DAPPL (digital affinity profiling via proximity ligation, sequencing); 10 mM Tris-HCl pH 7.5, 50 mM NaCl, 1 mM DTT, 4% glycerol, room temperature, 30 min; GST-TFs on glutathione beads, 16-mer random dsDNA library, 0.1% formaldehyde crosslink after washing; high values mean tight binding
# FEV = target: T1, FEV (Homo sapiens, UniProt Q99581 1-238); details: protein: recombinant; tags: N-terminal GST; dsDNA, one strand shown
# T1 sequence: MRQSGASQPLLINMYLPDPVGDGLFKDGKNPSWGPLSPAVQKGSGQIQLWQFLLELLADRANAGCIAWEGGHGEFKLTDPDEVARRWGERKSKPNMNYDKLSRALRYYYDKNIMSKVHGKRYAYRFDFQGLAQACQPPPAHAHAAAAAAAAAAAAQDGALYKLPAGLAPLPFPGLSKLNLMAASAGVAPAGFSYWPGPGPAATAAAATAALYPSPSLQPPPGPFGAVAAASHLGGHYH
# Method in brief: (§1)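 A tag-only sample was pooled with DNA-barcoded human transcription factors that had been expressed in yeast as GST fusions and captured on glutathione beads. The pools were incubated for 30 min at room temperature with 200 nmole of a random double-stranded 16-mer DNA library in Tris/NaCl/DTT/glycerol buffer, then washed, crosslinked with 0.1% formaldehyde, proximity-ligated (BsaI/T4 ligase, 1 h, 37 °C), PCR-amplified and sequenced on an Illumina NextSeq500. Binding signal is each hexamer's read frequency for a factor divided by its frequency for the tag-only sample.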
# ETV5 = ETV5 (Homo sapiens, UniProt P41161 1-510); details: protein: recombinant; tags: N-terminal GST; dsDNA, one strand shown
# ETV5, sequence (P41161 whole entry): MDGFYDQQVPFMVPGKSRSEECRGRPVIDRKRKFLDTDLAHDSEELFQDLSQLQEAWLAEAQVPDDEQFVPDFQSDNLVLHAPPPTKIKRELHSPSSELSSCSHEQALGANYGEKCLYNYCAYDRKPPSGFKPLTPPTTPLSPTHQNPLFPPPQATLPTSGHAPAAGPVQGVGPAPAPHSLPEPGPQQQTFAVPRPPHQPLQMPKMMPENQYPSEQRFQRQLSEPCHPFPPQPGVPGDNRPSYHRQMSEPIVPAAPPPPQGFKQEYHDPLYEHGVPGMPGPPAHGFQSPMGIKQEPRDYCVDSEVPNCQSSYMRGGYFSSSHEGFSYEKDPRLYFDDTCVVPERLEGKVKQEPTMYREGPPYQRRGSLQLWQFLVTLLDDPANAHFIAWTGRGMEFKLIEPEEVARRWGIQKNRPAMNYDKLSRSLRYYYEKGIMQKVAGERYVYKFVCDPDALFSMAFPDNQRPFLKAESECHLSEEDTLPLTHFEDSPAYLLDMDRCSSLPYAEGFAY
# Method in brief: as §1
# HSF1 = HSF1 (Homo sapiens, UniProt Q00613 1-529); details: protein: recombinant; tags: N-terminal GST; chain copies: 3; dsDNA, one strand shown
# HSF1, sequence (Q00613 whole entry): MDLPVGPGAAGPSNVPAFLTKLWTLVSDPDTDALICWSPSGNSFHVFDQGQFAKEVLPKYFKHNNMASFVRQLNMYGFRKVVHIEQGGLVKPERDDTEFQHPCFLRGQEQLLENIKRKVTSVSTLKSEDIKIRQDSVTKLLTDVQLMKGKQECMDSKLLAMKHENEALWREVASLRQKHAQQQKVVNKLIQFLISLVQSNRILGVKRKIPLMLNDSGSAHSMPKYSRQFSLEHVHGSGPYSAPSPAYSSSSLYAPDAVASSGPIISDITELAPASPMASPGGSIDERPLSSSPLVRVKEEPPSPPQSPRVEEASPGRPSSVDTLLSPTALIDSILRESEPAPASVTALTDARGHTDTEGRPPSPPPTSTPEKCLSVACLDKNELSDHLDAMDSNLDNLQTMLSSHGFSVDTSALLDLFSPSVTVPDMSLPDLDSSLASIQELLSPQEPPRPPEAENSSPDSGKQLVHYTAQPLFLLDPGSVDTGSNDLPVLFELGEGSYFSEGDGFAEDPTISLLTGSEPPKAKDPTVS
# Method in brief: as §1
# SPIC = target: T2, SPIC (Homo sapiens, UniProt Q8N5J4 1-248); details: protein: recombinant; tags: N-terminal GST; dsDNA, one strand shown
# T2 sequence: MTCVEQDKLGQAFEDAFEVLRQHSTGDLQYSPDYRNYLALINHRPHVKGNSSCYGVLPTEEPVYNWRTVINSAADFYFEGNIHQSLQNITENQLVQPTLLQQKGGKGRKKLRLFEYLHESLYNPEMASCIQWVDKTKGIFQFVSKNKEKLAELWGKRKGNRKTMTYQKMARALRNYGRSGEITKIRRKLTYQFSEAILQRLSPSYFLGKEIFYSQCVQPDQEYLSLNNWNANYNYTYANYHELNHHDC
# Method in brief: as §1
# ELF4 = ELF4 (Homo sapiens, UniProt Q99607 1-663); details: protein: recombinant; tags: N-terminal GST; dsDNA, one strand shown
# ELF4, sequence (Q99607 whole entry): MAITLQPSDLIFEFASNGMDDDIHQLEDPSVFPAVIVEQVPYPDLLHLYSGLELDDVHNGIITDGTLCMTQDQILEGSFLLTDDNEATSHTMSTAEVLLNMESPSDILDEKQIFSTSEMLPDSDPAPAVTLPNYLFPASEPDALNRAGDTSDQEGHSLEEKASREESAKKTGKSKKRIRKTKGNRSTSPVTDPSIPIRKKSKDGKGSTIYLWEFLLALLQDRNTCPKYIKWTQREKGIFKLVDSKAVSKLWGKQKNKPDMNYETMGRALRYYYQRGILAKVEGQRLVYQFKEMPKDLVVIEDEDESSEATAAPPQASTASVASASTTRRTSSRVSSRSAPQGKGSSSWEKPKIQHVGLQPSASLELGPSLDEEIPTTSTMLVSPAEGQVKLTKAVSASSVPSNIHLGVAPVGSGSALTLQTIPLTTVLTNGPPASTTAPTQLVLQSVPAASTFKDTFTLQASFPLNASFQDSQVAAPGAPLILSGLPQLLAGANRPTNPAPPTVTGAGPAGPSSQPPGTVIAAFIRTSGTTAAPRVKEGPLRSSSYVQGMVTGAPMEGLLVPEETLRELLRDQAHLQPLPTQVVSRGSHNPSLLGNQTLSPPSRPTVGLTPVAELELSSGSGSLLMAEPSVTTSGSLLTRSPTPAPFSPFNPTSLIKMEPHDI
# Method in brief: as §1
# ELK4 = target: T3, ELK4 (Homo sapiens, UniProt P28324-2 1-405); details: protein: recombinant; tags: N-terminal GST; dsDNA, one strand shown
# T3 sequence: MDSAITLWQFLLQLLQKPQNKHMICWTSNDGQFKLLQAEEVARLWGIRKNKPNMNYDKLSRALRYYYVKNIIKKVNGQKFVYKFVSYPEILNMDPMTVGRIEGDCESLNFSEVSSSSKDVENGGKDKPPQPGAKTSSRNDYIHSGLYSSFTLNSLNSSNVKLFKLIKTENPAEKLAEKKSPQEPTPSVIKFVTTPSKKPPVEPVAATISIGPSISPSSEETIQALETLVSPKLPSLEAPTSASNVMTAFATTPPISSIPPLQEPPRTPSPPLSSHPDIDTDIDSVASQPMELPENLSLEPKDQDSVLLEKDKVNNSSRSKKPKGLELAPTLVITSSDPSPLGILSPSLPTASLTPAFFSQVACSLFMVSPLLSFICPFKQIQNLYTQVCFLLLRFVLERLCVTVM
# Method in brief: as §1
# ETV2 = target: T4, ETV2 (Homo sapiens, UniProt O00321 1-342); details: protein: recombinant; tags: N-terminal GST; dsDNA, one strand shown
# T4 sequence: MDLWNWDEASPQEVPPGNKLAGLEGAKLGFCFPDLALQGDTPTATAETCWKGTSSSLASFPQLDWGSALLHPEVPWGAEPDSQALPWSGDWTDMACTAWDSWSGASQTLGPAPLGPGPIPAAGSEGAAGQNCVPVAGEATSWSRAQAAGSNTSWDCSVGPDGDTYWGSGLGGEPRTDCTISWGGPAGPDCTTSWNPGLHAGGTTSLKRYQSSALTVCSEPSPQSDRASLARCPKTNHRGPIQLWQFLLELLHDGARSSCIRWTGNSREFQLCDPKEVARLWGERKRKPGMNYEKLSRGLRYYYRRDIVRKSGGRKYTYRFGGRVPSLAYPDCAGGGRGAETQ
# Method in brief: as §1
# ELF3 = target: T5, ELF3 (Homo sapiens, UniProt P78545 1-371); details: protein: recombinant; tags: N-terminal GST; dsDNA, one strand shown
# T5 sequence: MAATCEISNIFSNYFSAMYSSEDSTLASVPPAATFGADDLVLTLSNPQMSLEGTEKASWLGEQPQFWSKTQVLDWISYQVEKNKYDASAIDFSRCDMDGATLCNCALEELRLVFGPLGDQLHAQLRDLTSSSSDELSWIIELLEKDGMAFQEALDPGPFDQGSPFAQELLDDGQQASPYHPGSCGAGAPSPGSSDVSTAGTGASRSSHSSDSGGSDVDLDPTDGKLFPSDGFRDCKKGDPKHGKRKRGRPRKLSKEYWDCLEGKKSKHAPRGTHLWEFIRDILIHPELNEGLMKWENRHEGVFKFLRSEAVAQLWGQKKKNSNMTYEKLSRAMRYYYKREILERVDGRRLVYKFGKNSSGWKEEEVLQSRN
# Method in brief: as §1
# CRX = CRX (Homo sapiens, UniProt O43186 1-299); details: protein: recombinant; tags: N-terminal GST; dsDNA, one strand shown
# CRX, sequence (O43186 whole entry): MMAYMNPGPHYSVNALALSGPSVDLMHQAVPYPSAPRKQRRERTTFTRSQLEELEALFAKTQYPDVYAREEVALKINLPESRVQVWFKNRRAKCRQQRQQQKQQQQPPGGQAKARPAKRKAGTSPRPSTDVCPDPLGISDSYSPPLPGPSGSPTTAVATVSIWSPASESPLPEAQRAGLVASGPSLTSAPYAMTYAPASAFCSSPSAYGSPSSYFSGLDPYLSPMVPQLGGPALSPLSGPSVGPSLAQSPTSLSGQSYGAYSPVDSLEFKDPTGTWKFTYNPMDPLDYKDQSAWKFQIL
# Method in brief: as §1
# ETV1 = ETV1 (Homo sapiens, UniProt P50549 1-477); details: protein: recombinant; tags: N-terminal GST; dsDNA, one strand shown
# ETV1, sequence (P50549 whole entry): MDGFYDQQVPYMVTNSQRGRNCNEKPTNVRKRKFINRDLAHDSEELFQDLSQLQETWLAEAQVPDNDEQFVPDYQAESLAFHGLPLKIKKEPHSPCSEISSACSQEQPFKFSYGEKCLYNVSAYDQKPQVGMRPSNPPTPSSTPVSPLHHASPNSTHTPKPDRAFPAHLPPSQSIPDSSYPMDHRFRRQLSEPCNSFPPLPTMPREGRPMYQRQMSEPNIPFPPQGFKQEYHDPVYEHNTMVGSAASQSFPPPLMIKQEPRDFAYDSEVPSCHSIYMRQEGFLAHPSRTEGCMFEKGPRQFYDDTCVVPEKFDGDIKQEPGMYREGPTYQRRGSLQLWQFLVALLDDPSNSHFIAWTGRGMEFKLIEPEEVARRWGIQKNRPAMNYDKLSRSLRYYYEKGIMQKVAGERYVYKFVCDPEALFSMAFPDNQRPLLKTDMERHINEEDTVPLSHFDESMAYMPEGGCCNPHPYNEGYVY
# Method in brief: as §1
sequence,measurement,setting,value
TCCTAC,binding signal,FEV,"1.4 fold enrichment (6-mer frequency, TF over GST control)"
same,binding signal,ETV5,"1.51 fold enrichment (6-mer frequency, TF over GST control)"
same,binding signal,HSF1,"1.21 fold enrichment (6-mer frequency, TF over GST control)"
same,binding signal,SPIC,"1.54 fold enrichment (6-mer frequency, TF over GST control)"
same,binding signal,ELF4,"1.41 fold enrichment (6-mer frequency, TF over GST control)"
same,binding signal,ELK4,"1.29 fold enrichment (6-mer frequency, TF over GST control)"
same,binding signal,ETV2,"1.59 fold enrichment (6-mer frequency, TF over GST control)"
same,binding signal,ELF3,"1.16 fold enrichment (6-mer frequency, TF over GST control)"
same,binding signal,CRX,"1.31 fold enrichment (6-mer frequency, TF over GST control)"
same,binding signal,ETV1,"1.39 fold enrichment (6-mer frequency, TF over GST control)"
